Measurements taken from PubChem BioAssay (Tox21).
Records with an inconclusive call do not appear. Calls of active or inactive are those of the source. Calls follow the shape of the dose curve; as a rule, active = well fitted curve in the direction sought with a large enough effect in the repeat runs; inconclusive = weak or mixed curves; inactive = no such curve, though single readings can be large; an effect the other way counts as inactive or inconclusive.

Tests used:
[1] = qHTS RealTime-Glo MT Cell Viability Assay in HEK293 cells - 32 hour (AID 1224868); also: top concentration of the series differs between compounds; nearly all actives have a fitted effect of over 50% in size
Outline: (§1)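 Cells + reagent dispensed (600 cells/well, HEK293) → 5 h at 37 C/5% CO2 → 23 nL compound in DMSO pinned → 40 h at 37 C → luminescence read at 0, 8, 16, 24, 32, 40 h.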

[2] = A CellTox Green Cytotoxicity Assay to monitor cytotoxicity in HEK293 cells - 0 hour (AID 1224869); also: nearly all actives have a fitted effect of over 50% in size
Outline: (§2)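 HEK293 cells, 600/well, were preincubated 5 hours and then exposed to compounds at 37 C for up to 40 hours. A cell-impermeant cyanine dye staining dead-cell DNA was read by fluorescence at 0, 8, 16, 24, 32 and 40 h time points.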

[3] = qHTS RealTime-Glo MT Cell Viability Assay in HepG2 cells - 40 hour (AID 1224870); also: nearly all actives have a fitted effect of over 50% in size
Outline: (§3)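 Real-time viability: cells seeded at 600 per well together with NanoLuc and cell-permeant prosubstrate, compounds added after 5 h incubation. Luminescence tracked at 0, 8, 16, 24, 32 and 40 h of exposure.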

[4] = A CellTox Green Cytotoxicity Assay to monitor cytotoxicity in HEK293 cells - 40 hour (AID 1224871); also: nearly all actives have a fitted effect of over 45% in size
Outline: as §2

[5] = qHTS RealTime-Glo MT Cell Viability Assay in HEK293 cells - 16 hour (AID 1224872); also: top concentration of the series differs between compounds; nearly all actives have a fitted effect of over 50% in size
Outline: as §1

[6] = qHTS RealTime-Glo MT Cell Viability Assay in HepG2 cells - 8 hour (AID 1224873); also: nearly all actives have a fitted effect of over 55% in size
Outline: as §3

[7] = qHTS RealTime-Glo MT Cell Viability Assay in HEK293 cells - 40 hour (AID 1224874); conditions: RealTime-Glo luminescence, stronger effect = lower value; also: nearly all actives have a fitted effect of over 50% in size
Outline: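 600 cells/well were plated with the nonlytic NanoLuc/prosubstrate reagent, pre-incubated 5 h, then given 23 nL of compound in DMSO. Incubation at 37 C for 40 h, with luminescence from viable-cell-reduced substrate read repeatedly from 0 h.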

[8] = A CellTox Green Cytotoxicity Assay to monitor cytotoxicity in HEK293 cells - 24 hour (AID 1224875); also: series mostly up to about 77 µM; nearly all actives have a fitted effect of over 45% in size
Outline: as §2

[9] = A CellTox Green Cytotoxicity Assay to monitor cytotoxicity in HepG2 cells - 16 hour (AID 1224876); also: nearly all actives have a fitted effect of over 45% in size
Outline: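 HepG2 cells, 600/well, preincubated 5 h with CellTox Green dye, then exposed to Tox21 compounds in DMSO at 37 C for up to 40 h. Dead-cell DNA fluorescence read at the indicated time point.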

[10] = qHTS RealTime-Glo MT Cell Viability Assay in HepG2 cells - 32 hour (AID 1224877); also: nearly all actives have a fitted effect of over 55% in size
Outline: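 Real-time, nonlytic viability: 600 HepG2 cells/well mixed with NanoLuc enzyme plus prosubstrate; 5 h settle, compound (DMSO) added by pintool; luminescence monitored over 40 h at 37 C.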
% is scaled to controls: 0 for no effect and ±100 for the full control effect.

CC(C)CC(O)Cc1ccccc1 (stereo not given)
inactive: outcome [1] | outcome [2] | outcome [3] | Potency [4] | outcome [5] | outcome [6] | max response [7] 1.47% | Potency [8] | Potency [9] | outcome [10]

CC(C)(C)C(=O)NCCCC(=O)O
inactive: outcome [1] | outcome [2] | outcome [3] | Potency [4] | outcome [5] | outcome [6] | max response [7] 5.71% | Potency [8] | Potency [9] | outcome [10]

Nc1nc(Cl)cc(Cl)n1
inactive: outcome [1] | outcome [2] | outcome [3] | Potency [4] | outcome [5] | outcome [6] | max response [7] 16.9% | Potency [8] | Potency [9] | outcome [10]

C[C@@H]1CCC[C@H](C)N1CCCC(O)(c1ccccc1)c1ccccn1 (stereo not given in full)
inactive: outcome [1] | outcome [2] | outcome [3] | Potency [4] | outcome [5] | outcome [6] | max response [7] 4.53% | Potency [8] | Potency [9] | outcome [10]

CN1C(CCl)Nc2cc(Cl)c(S(N)(=O)=O)cc2S1(=O)=O (stereo not given)
inactive: outcome [1] | outcome [2] | outcome [3] | Potency [4] | outcome [5] | outcome [6] | max response [7] -6.26% | Potency [8] | Potency [9] | outcome [10]

Cc1ccc(O)c(C(=O)c2ccccc2)c1
inactive: outcome [1] | outcome [2] | outcome [3] | Potency [4] | outcome [5] | outcome [6] | max response [7] -5.5% | Potency [8] | Potency [9] | outcome [10]

CCCCC(O)/C=C(C)/C=C/C=C/C(=O)N1CCCC1=O (stereo not given)
inactive: outcome [1] | outcome [2] | outcome [3] | Potency [4] | outcome [5] | outcome [6] | max response [7] 2.14% | Potency [8] | Potency [9] | outcome [10]

CSC(=O)c1cccc2nnsc12
inactive: outcome [1] | outcome [2] | outcome [3] | Potency [4] | outcome [5] | outcome [6] | max response [7] -1.81% | Potency [8] | Potency [9] | outcome [10]

BrCCOc1ccccc1
inactive: outcome [1] | outcome [2] | outcome [3] | Potency [4] | outcome [5] | outcome [6] | max response [7] -4.49% | Potency [8] | Potency [9] | outcome [10]

C=CC(=O)OCCOCCOCC
inactive: outcome [1] | outcome [2] | outcome [3] | Potency [4] | outcome [5] | outcome [6] | max response [7] 21.6% | Potency [8] | Potency [9] | outcome [10]

CC(O)CCCCn1c(=O)c2c(ncn2C)n(C)c1=O (stereo not given)
inactive: outcome [1] | outcome [2] | outcome [3] | Potency [4] | outcome [5] | outcome [6] | max response [7] 0.953% | Potency [8] | Potency [9] | outcome [10]

Cc1cc(=O)oc2cc(O[C@@H]3SC[C@@H](O)[C@H](O)[C@H]3O)ccc12
inactive: outcome [1] | outcome [2] | outcome [3] | Potency [4] | outcome [5] | outcome [6] | max response [7] -5.1% | Potency [8] | Potency [9] | outcome [10]

CCOC(=O)CC
inactive: outcome [1] | outcome [2] | outcome [3] | Potency [4] | outcome [5] | outcome [6] | max response [7] 19% | Potency [8] | Potency [9] | outcome [10]

CNC(=O)c1c(I)c(NC(C)=O)c(I)c(C(=O)O)c1I
inactive: outcome [1] | outcome [2] | outcome [3] | Potency [4] | outcome [5] | outcome [6] | max response [7] 3.75% | Potency [8] | Potency [9] | outcome [10]

CC(=O)Nc1ccc(S(=O)(=O)Nc2cc(C)on2)cc1
inactive: outcome [1] | outcome [2] | outcome [3] | Potency [4] | outcome [5] | outcome [6] | max response [7] 0.358% | Potency [8] | Potency [9] | outcome [10]

C/C(=N\O)c1ccc(OCC(=O)N2CCCCC2)cc1
inactive: outcome [1] | outcome [2] | outcome [3] | Potency [4] | outcome [5] | outcome [6] | max response [7] -11.7% | Potency [8] | Potency [9] | outcome [10]

CCN(CC)CC
inactive: outcome [1] | outcome [2] | outcome [3] | Potency [4] | outcome [5] | outcome [6] | max response [7] -12.9% | Potency [8] | Potency [9] | outcome [10]

CC(C)(C)c1ccc(C(=O)CCCCl)cc1
inactive: outcome [1] | outcome [2] | outcome [3] | Potency [4] | outcome [5] | outcome [6] | max response [7] -1.09% | Potency [8] | Potency [9] | outcome [10]

CCOC(=O)CC(C(C)=O)C(C)=O
inactive: outcome [1] | outcome [2] | outcome [3] | Potency [4] | outcome [5] | outcome [6] | max response [7] 0.909% | Potency [8] | Potency [9] | outcome [10]

COCCCOc1cc(C[C@@H](C[C@H](N)[C@@H](O)C[C@H](C(=O)NCC(C)(C)C(N)=O)C(C)C)C(C)C)ccc1OC
inactive: outcome [1] | outcome [2] | outcome [3] | Potency [4] | outcome [5] | outcome [6] | max response [7] 2.37% | Potency [8] | Potency [9] | outcome [10]

CN(C)CCCN(C)C
inactive: activity change, negative = cytotoxic [1] 0.277% [at 6.97 µM] | cytotoxicity [2] 0.262% [at 6.97 µM] | activity change, negative = cytotoxic [3] 1.14% [at 6.97 µM] | cytotoxicity increase [4] -1.24% [at 6.97 µM] | activity change, negative = cytotoxicity [5] -4.3% [at 6.97 µM] | viability change, negative = cytotoxic [6] 0.94% [at 6.97 µM] | max response [7] 0.838% | activity change [8] -1.21% [at 6.97 µM, stronger effect = higher value] | cytotoxicity increase [9] -15.4% [at 6.97 µM] | activity change, negative = cytotoxic [10] 0.21% [at 6.97 µM]

COC(=O)c1ccc(NC(C)=O)cc1OC
inactive: outcome [1] | outcome [2] | outcome [3] | Potency [4] | outcome [5] | outcome [6] | max response [7] 3.94% | Potency [8] | Potency [9] | outcome [10]

CCC(C)(C)C
inactive: outcome [1] | outcome [2] | outcome [3] | Potency [4] | outcome [5] | outcome [6] | max response [7] 2.63% | Potency [8] | Potency [9] | outcome [10]
